Source: PubChem BioAssay AID651820 (National Center for Advancing Translational Sciences (NCATS), 2012)
Values joined by “and” are separate entries in the source; they are usually repeats but may differ in a detail not shown here. Equal entries are not always repeated. Among all 340,000 compounds or so, about 12,000 (3.5%) were called active. Inconclusive results (about 18%) are left out. Calls follow the shape of the dose curve; as a rule, active = well fitted inhibition curve with a large enough effect; inconclusive = small, poorly fitted or top-dose-only effect, or another doubt; inactive = no such curve, though single readings can be large or run the other way. The entries come from a sample that favours actives as a whole. A call without a number means that no potency is given here. More than one record can exist for a structure, and the calls need not agree.

Assay: qHTS Assay for Inhibitors of Hepatitis C Virus (HCV)
Conditions: Huh7.5.1 HCVcc-Cre infection, luciferase reporter, 44 h; series mostly up to 41.8 µM
Outline: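 After 44 h co-culture of compound, cells and HCVcc-Cre (~0.5 moi), substrate is added for 15 min at room temperature and luciferase measured over 15 sec. Cells were seeded at 1,000/well and pre-cultured 4 h.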
Potency is read from the fitted curve at half-maximal effect.

| SMILES | Potency |
| --- | --- |
| CC1(C)C(=O)CCC2(C)C1=CCC1C2C(=O)CC2(C)C1CCC2(O)C(=O)CO (stereo not given) | inactive |
| COc1ccc(C(=O)Nc2ccc(N3CCC(C)CC3)cc2)cc1Br | inactive |
| O=C(COC(=O)c1ccccn1)NNC(=O)c1ccc([N+](=O)[O-])cc1 | inactive |
| Cc1cc(C(=O)NC2CCCc3c2cnn3-c2cccc(C)c2C)c(C)o1 (stereo not given) | 10 µM (active) |
| O=C(CCN1c2ccccc2Sc2ccccc21)Nc1ccccc1 | 12.6 µM (active) |
| CCCc1cc(=O)[nH]c(SCC(=O)c2cc(C)n(CCC)c2C)n1 | inactive |
| COc1cccc(/C(C)=N/Nc2ncc(Cl)cc2Cl)c1 | inactive |
| C[C@]12C=CC(=O)C=C1CC[C@@H]1[C@@H]2C(=O)C[C@@]2(C)[C@H]1CC[C@]2(O)C(=O)CO | inactive and 2.82 µM (active) |
| Cc1cc(=O)[nH]c(SCc2ccc(Cl)cc2)n1 | inactive |
| COC(=O)c1cc(Oc2ccc(S(=O)(=O)N3CCOCC3)cc2[N+](=O)[O-])cc(C(=O)OC)c1 | inactive |
| COc1ccc(C2NCCCC2c2ccccc2)cc1 (stereo not given) | inactive |
| CC(=O)NCCc1nc2cc(NC(=O)c3ccccc3)ccc2n1C | inactive |
| COc1ccc(C(=O)NC2CCCc3c2cnn3-c2cccc(C)c2C)c(OC)n1 (stereo not given) | 2.24 µM (active) |
| Cc1cccc(Nc2nc(-c3ccccc3)cs2)n1 | inactive |
| COc1ccc(-n2c(C)cc(C(=O)CSc3nnc(-c4cccs4)o3)c2C)cc1 | 11.2 µM (active) |
| CC1(C)Cc2c(cnn2-c2cccc(F)c2)C(NC(=O)c2cc[n+]([O-])cc2)C1 (stereo not given) | inactive |
| Cc1cccc(NC(=O)c2ccc([N+](=O)[O-])o2)c1 | 3.55 µM (active) |
| Cc1cc(C(=O)CSc2nc(N)cc(=O)[nH]2)c(C)n1CCc1ccc(Cl)cc1 | 11.2 µM (active) |
| O=C(CCN1C(=O)c2ccccc2C1=O)Nc1ccncc1 | inactive |
| CCOc1ccc(N2C(=O)CSC2=NC#N)cc1 | inactive |
| C=CC1C(OC2OC(CO)C(O)C(O)C2O)OC=C(C(=O)OC)C1CC1CC(=O)CC(CC(=O)CCc2ccc(O)cc2)O1 (stereo not given) | inactive |
| Cc1cccc(NC(=O)CN2CCN(CC(=O)NCC3(N4CCCCC4)CCCCC3)CC2)c1C | inactive |
| O=C(CSc1ncn[nH]1)Nc1ccc(Br)cc1Br | inactive |
| O=C(Nc1ccccc1)N1CCC(C(=O)N2CCN(Cc3ccccc3)CC2)CC1 | inactive |

| SMILES | Potency |
| --- | --- |
| Cn1c(=O)n(CCc2ccccc2)c(=O)c2c1nc1n2CCCN1c1ccccc1 | inactive |
| O=S(=O)(Nc1ccc(-n2cnnn2)cc1)c1ccc(Cl)cc1 | inactive |
| Cc1onc(NC(=O)c2ccc([N+](=O)[O-])o2)c1Br | inactive |
| COc1ccc(S(=O)(=O)N2CCOCC2)cc1NC(=O)Cc1coc2cc(C)ccc12 | inactive |
| Cc1ccc(S(=O)(=O)N2CCN(C(=O)c3cc(S(=O)(=O)N4CCOCC4)ccc3F)CC2)cc1 | inactive |
| COc1cccc(/C=N/Nc2ncc(C(F)(F)F)cc2Cl)c1O | 5.62 µM (active) |
| Cc1cccc(C(=O)OC(C)C(=O)NC2CCCc3ccccc32)c1O (stereo not given) | inactive |
| COc1ccc(OC)c(-n2c(=S)[nH]c3cc(C(=O)N4CCCCC4)ccc3c2=O)c1 | inactive |
| COc1cccc(C(=O)Nc2ccc(N3CCN(C(=O)c4ccco4)CC3)cc2)c1 | inactive |
| O=[N+]([O-])c1ccc(N2CCOCC2)cc1 | inactive |
| Cc1ccc(-c2nn(-c3ccccc3)cc2C(=O)NCCCN2CCCC2=O)cc1 | inactive |
| O=c1[nH]c(=S)[nH]c(O)c1/C=C1\C=Nc2ccccc21 | inactive |
| CC(C)CCn1c(=O)c2c(nc3n2CCCN3Cc2ccccc2)n(C)c1=O | 11.2 µM (active) |
| CCOC(=O)C1=CN(Cc2ccc(Br)cc2)S(=O)(=O)NC1C (stereo not given) | inactive |
| COc1ccc(C(=O)NC2CC(C)(C)Cc3c2cnn3-c2ccccc2C)o1 (stereo not given) | inactive |
| Cc1cccc(C)c1Nc1nnc(SCC(=O)NCCCN2CCCC2=O)s1 | inactive |
| CC(C)(C)OC(=O)N[C@H](C(=O)OC(C)(C)C)c1ccc(Br)cc1 | inactive |
| COc1cc2[nH]c(=S)n(Cc3ccc(F)cc3)c(=O)c2cc1OC | inactive |
| COC(=O)Cc1ccc(Oc2ncc(C(F)(F)F)cc2Cl)cc1 | inactive |
| COc1ccc(NC(=O)CCN2CCCC2)c(OC)c1 | inactive |
| CC(C)CCn1c(CN(C)Cc2ccccc2)nc2c1c(=O)n(C)c(=O)n2C | inactive |
| Cn1nccc1C(=O)NC1CCCc2c1cnn2-c1ccccc1F (stereo not given) | 0.891 µM (active) |
| CO[C@H]1[C@@H]2C=CO[C@@H](O[C@H]3O[C@@H](CO)[C@H](O)[C@@H](O)[C@@H]3O)[C@@H]2[C@@]2(CO)O[C@@H]12 | inactive |
| COc1cc(C=NNC(=O)c2cccnc2)ccc1OC(=O)c1ccccc1F | inactive |

| SMILES | Potency |
| --- | --- |
| Cc1cc(C(=O)NNC(=O)c2ccccc2O)c(C)o1 | inactive |
| CCOC(=O)N1CCN(Cc2nc3cc(NC(C)=O)ccc3n2C)CC1 | inactive |
| c1cnc(Nc2nc(-c3ccc4ccccc4c3)cs2)nc1 | inactive |
| COc1cccc(C(=O)Nc2ccc(N3CCCC3)cc2)c1 | 11.2 µM (active) |
| Cc1cccc(NC(=S)NC(=O)c2ccc(Br)o2)c1 | inactive |
| CC(=O)OCC(=O)C1(O)CCC2C3CC(C)C4=CC(=O)CCC4(C)C3C(O)CC21C (stereo not given) | inactive |
| Fc1ccccc1-c1cc2cc3c(cc2cn1)OCO3 | inactive |
| O=C(CCN1CCCCC1)NCC(=O)Nc1ccc(Br)cc1C(=O)c1ccccc1 | 10 µM (active) |
| COc1cccc(C(=O)Nc2c3c(nn2-c2cccc(C)c2C)CS(=O)(=O)C3)c1OC | inactive |
| CC1CCN(CCC(=O)Nc2ccccc2)CC1 | inactive |
| COc1ccc(C(=O)CSc2nnc(-c3ccco3)o2)cc1 | inactive |
| CC(C)CN1CC(C)C(=O)N(c2ccccc2)C1=S (stereo not given) | inactive |
| COc1ccc(-c2nnc(SCC(=O)c3cccs3)o2)c(OC)c1 | inactive |
| Cn1c(CN2CCOCC2)nc2cc(NC(=O)c3ccc(Cl)cc3)ccc21 | 2.82 µM (active) |
| Cc1ccc(NC(=O)c2nc[nH]c2C(=O)N2CCCCC2)c(C(=O)c2ccccc2)c1 | inactive |
| CCCCCCCCNS(=O)(=O)CCNC1CCCCC1 | inactive |
| COc1cc(-n2c(=S)[nH]c3ccc(C)cc3c2=O)c(Cl)cc1Cl | 10 µM (active) |
| CCN(C(=O)CSc1cccc[n+]1[O-])c1ccccc1 | inactive |
| COC(=O)C1=CO[C@@H](O[C@@H]2O[C@H](CO)[C@@H](O)[C@H](O)[C@H]2O)C2C1C[C@H](O)[C@@H]2C (stereo not given in full) | 2.51 µM (active) |
| c1ccc(Nc2nc(-c3ccncc3)cs2)nc1 | 11.2 µM (active) |
| Cc1cc(F)ccc1S(=O)(=O)Nc1ccc(C(=O)N(C)Cc2ccco2)cc1 | inactive |
| CC(=O)NCC(=O)NC1CCCc2c1cnn2-c1ccccc1F (stereo not given) | inactive |
